Results as given in the supplement of paper PMC10849652.
Targets with a hit are over-represented here; the source holds about 7,900 in all. About 0.6% of all pairs of compound and target were hits. Values without a mark were called inactive.

Columns and labels:
Assay in all cases: log2 fold change, soluble protein after heating vs DMSO (PISA); higher = thermal stabilisation; K562 cells, 10 uM, 30 min; active = over 0.2 and 3.5 SD of the protein, either way, in both replicates (recomputed)
[1] = compound: CC[C@@H]1C(=O)N(C)c2cnc(Nc3ccc(C(=O)NC4CCN(C)CC4)cc3OC)nc2N1C1CCCC1
Summary of the method: (§1)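 Soluble protein was quantified by TMTpro 16plex LC-MS/MS after channel sums were equalised. It was obtained as the supernatant after 21,000xg for 90 min from pooled aliquots of K562 cells (2×10^6 cells/mL, 10 μM compound, 30 min) heated for 3 min across 48°C-58°C and extracted in PBS with 0.5% NP-40 at 4°C. Thermal stability values are relative to control samples and come from duplicates. They are given as log2 fold changes.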

volasertib = compound: CC[C@@H]1C(=O)N(C)c2cnc(Nc3ccc(C(=O)N[C@H]4CC[C@H](N5CCN(CC6CC6)CC5)CC4)cc3OC)nc2N1C(C)C [volasertib]
Summary of the method: as §1

[2] = compound: CC[C@H](C)N1C=C(C2=C(C=C(C=C21)C3=CN=C(C=C3)N4CCNCC4)C(=O)NCC5=C(C=C(NC5=O)C)C)C
Summary of the method: as §1

epoxomicin = compound: CC[C@H](C)[C@@H](C(=O)N[C@@H]([C@@H](C)O)C(=O)N[C@@H](CC(C)C)C(=O)[C@]1(CO1)C)NC(=O)[C@H]([C@@H](C)CC)N(C)C(=O)C [epoxomicin]
Summary of the method: as §1

[3] = compound: CCn1c(C(=O)N(C2CC2)C2CC2)cc2c3c(ncn3C)c(Nc3cc(C)n(C)n3)nc21
Summary of the method: as §1

[4] = compound: CCn1cc(-c2ccnc3[nH]c(-c4cccc(CN(C)C)c4)cc23)c(-c2ccc(NC(=O)N(C)C)cc2)n1
Summary of the method: as §1

[5] = compound: CN(C)CC(=O)Nc1ccc2[nH]c(=O)c3ccccc3c2c1
Summary of the method: as §1

rosiglitazone = compound: CN(CCOC1=CC=C(C=C1)C[C@H]2C(=O)NC(=O)S2)C3=CC=CC=N3 (racemic) [rosiglitazone]
Summary of the method: as §1

[6] = compound: CN1C2=C(C3=C1C(=O)N(N=C3)CC4=CC(=CC=C4)N)SC(=C2)S(=O)C
Summary of the method: as §1

[7] = compound: CN1CCC(CNc2ccc3ncc(-c4cccc(OC(F)(F)F)c4)n3n2)CC1
Summary of the method: as §1

saracatinib = compound: CN1CCN(CCOc2cc(OC3CCOCC3)c3c(Nc4c(Cl)ccc5c4OCO5)ncnc3c2)CC1 [saracatinib]
Summary of the method: as §1

sotrastaurin = compound: CN1CCN(c2nc(C3=C(c4c[nH]c5ccccc45)C(=O)NC3=O)c3ccccc3n2)CC1 [sotrastaurin]
Summary of the method: as §1

alvocidib = compound: CN1CC[C@H](c2c(O)cc(O)c3c(=O)cc(-c4ccccc4Cl)oc23)[C@H](O)C1 [alvocidib]
Summary of the method: as §1

Tubastatin A = compound: CN1CCc2c(c3ccccc3n2Cc2ccc(C(=O)NO)cc2)C1 [Tubastatin A]
Summary of the method: as §1

[8] = compound: CNC(=O)C1=CC=CC=C1NC2=NC(=NC=C2Cl)NC3=C(C=C(C=C3)N4CCOCC4)OC
Summary of the method: as §1

defactinib = compound: CNC(=O)c1ccc(Nc2ncc(C(F)(F)F)c(NCc3nccnc3N(C)S(C)(=O)=O)n2)cc1 [defactinib]
Summary of the method: as §1

rucaparib = compound: CNCc1ccc(-c2[nH]c3cc(F)cc4c3c2CCNC4=O)cc1 [rucaparib]
Summary of the method: as §1

[9] = compound: CNc1nc(-c2ccc3c(N)n[nH]c3c2)cc(N2C[C@@H](C(=O)NC3CCCCC3)CC[C@H]2C)n1
Summary of the method: as §1

encorafenib = compound: COC(=O)N[C@@H](C)CNc1nccc(-c2cn(C(C)C)nc2-c2cc(Cl)cc(NS(C)(=O)=O)c2F)n1 [encorafenib]
Summary of the method: as §1

[10] = compound: COC(=O)[C@H](CCSC)NC(=O)C1=C(C=C(C=C1)NC[C@H](CS)N)C2=CC=CC=C2
Summary of the method: as §1

UniProt Q96LJ7, sequence (Q96LJ7 whole entry, looked up): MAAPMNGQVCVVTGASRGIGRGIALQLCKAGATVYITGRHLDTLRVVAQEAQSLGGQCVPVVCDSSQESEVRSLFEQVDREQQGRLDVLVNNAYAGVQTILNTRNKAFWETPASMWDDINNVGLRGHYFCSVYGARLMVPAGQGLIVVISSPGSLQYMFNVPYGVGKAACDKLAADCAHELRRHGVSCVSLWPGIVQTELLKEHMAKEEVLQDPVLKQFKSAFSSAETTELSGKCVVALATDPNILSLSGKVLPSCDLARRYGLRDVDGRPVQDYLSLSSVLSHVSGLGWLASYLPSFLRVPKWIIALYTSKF
UniProt Q5W0V3, sequence (Q5W0V3 whole entry, looked up): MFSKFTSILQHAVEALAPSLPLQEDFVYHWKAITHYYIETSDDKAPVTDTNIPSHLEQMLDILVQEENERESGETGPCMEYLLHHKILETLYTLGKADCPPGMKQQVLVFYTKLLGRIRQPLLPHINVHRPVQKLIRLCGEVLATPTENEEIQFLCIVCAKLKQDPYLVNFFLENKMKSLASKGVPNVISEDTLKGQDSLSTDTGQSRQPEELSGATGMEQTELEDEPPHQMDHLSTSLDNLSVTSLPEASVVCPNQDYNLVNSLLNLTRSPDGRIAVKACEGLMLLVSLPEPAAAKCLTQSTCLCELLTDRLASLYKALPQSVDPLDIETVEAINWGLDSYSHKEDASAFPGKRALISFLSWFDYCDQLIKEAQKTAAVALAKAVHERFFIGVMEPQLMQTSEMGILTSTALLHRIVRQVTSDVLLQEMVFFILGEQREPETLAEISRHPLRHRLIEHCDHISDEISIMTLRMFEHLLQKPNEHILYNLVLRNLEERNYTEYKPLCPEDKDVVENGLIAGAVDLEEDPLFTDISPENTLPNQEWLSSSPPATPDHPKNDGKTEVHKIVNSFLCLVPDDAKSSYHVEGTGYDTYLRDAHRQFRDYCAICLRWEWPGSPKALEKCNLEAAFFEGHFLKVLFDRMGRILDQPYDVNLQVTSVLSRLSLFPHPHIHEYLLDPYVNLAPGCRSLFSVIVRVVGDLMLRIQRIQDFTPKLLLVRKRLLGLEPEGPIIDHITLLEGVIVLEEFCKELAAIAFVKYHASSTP
UniProt Q99848, sequence (Q99848 whole entry, looked up): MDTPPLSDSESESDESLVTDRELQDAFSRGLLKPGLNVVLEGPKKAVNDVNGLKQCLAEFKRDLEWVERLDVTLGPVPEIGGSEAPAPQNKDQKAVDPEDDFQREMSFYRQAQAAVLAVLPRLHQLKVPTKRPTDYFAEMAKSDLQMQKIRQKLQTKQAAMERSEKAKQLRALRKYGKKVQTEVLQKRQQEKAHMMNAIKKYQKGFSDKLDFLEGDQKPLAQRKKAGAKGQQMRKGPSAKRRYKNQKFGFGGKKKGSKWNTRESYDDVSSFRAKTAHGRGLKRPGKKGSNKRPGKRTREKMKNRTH
UniProt Q9C073, sequence (Q9C073 whole entry, looked up): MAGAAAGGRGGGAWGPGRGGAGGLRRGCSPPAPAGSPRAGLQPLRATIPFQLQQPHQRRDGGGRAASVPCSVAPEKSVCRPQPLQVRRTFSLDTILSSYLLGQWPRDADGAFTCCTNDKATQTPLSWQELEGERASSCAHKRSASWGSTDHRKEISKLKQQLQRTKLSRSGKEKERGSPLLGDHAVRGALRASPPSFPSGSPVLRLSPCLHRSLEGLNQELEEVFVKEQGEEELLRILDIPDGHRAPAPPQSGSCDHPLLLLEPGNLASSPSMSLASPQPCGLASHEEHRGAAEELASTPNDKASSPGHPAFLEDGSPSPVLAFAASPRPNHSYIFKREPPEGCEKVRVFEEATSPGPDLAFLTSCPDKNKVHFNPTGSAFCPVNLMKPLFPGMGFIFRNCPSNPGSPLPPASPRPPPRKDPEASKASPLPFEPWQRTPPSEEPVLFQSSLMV
UniProt O60231, sequence (O60231 whole entry, looked up): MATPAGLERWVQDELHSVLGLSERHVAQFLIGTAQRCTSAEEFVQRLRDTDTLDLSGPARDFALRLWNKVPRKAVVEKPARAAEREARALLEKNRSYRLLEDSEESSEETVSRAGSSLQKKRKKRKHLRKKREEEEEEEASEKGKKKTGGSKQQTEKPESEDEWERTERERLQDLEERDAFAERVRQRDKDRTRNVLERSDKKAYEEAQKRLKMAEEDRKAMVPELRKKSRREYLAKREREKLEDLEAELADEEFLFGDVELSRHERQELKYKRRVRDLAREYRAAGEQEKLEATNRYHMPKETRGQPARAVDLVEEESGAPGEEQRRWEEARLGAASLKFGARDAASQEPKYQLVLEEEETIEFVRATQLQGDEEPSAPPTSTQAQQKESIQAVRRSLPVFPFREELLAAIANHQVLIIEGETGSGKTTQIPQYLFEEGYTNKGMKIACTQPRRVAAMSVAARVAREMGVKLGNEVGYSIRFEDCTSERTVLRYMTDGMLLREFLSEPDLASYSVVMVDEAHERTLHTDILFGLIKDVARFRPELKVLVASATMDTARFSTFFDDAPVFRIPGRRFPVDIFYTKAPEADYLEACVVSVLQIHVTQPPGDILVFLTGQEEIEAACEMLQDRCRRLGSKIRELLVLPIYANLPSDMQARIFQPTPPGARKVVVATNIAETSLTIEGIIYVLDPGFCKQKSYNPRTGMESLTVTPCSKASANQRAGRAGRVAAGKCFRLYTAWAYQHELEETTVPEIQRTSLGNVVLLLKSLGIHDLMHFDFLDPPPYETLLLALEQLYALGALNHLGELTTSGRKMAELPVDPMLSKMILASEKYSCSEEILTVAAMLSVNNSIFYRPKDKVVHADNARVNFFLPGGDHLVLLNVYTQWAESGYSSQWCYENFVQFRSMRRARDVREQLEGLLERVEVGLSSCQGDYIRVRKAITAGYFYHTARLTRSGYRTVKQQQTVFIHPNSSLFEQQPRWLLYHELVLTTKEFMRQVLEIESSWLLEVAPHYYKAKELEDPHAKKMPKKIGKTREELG
UniProt Q7L576, sequence (Q7L576 whole entry, looked up): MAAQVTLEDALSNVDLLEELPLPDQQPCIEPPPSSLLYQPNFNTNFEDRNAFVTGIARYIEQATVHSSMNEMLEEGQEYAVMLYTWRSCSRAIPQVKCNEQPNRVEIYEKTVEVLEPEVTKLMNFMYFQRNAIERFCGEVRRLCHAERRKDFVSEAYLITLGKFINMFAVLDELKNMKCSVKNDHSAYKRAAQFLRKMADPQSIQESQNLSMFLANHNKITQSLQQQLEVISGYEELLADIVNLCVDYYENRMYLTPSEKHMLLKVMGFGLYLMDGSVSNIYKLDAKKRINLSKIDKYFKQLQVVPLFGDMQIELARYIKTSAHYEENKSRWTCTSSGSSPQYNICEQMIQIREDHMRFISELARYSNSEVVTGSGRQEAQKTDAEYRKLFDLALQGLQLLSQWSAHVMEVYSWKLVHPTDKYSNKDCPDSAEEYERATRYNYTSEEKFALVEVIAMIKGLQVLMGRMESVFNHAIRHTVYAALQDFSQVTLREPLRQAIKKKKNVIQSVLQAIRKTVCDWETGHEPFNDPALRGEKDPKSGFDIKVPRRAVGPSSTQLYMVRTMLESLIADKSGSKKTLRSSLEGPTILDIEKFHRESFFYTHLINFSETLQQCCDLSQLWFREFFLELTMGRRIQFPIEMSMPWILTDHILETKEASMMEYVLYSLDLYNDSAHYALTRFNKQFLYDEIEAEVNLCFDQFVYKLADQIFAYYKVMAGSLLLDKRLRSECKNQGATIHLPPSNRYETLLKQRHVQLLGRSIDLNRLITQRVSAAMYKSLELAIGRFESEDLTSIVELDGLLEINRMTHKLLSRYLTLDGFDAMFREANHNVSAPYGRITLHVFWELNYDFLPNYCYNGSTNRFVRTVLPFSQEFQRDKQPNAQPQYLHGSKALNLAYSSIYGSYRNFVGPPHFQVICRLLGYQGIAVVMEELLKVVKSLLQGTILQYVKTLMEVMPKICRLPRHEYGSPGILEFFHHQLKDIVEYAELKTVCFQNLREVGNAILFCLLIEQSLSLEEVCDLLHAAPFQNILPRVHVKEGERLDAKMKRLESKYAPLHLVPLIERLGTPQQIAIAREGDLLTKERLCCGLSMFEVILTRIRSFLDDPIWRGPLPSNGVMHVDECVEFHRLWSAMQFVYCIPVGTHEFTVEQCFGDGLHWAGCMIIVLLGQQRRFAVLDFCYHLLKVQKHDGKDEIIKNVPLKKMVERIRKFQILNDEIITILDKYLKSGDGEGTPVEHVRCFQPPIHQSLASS
UniProt Q16643, sequence (Q16643 whole entry, looked up): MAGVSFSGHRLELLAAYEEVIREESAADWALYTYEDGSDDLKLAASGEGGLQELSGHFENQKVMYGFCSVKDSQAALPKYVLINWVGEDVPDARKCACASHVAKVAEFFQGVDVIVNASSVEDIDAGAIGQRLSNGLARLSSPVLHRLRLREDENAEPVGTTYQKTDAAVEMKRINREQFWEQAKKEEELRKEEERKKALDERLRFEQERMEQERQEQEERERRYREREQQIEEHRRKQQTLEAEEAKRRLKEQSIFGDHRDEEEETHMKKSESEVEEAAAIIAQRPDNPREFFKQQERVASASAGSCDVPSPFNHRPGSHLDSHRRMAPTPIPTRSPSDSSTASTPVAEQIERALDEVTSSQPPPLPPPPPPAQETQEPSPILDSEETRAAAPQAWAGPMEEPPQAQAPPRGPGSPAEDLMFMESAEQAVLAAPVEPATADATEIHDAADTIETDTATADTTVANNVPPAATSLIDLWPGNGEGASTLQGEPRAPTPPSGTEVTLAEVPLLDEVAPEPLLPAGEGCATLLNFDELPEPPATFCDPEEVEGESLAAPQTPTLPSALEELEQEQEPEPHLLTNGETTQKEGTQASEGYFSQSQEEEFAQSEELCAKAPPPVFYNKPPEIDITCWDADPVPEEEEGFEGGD

Target | log2 fold change [1] | log2 fold change (volasertib) | log2 fold change [2] | log2 fold change (epoxomicin) | log2 fold change [3] | log2 fold change [4] | log2 fold change [5] | log2 fold change (rosiglitazone) | log2 fold change [6] | log2 fold change [7] | log2 fold change (saracatinib) | log2 fold change (sotrastaurin) | log2 fold change (alvocidib) | log2 fold change (Tubastatin A) | log2 fold change [8] | log2 fold change (defactinib) | log2 fold change (rucaparib) | log2 fold change [9] | log2 fold change (encorafenib) | log2 fold change [10]
DBT (UniProt P11182) | 0.068 | 0.009 | -0.01 | -0.022 | -0.018 | -0.001 | -0.14 | -0.025 | 0.015 | 0.045 | -0.012 | 0.025 | 0.009 | -0.072 | 0.048 | 0.071 | 0.089 | -0.03 | 0.046 | -0.013
DNM2 (UniProt P50570) | -0.013 | -0.015 | 0.043 | 0.029 | -0.002 | -0.091 | 0.037 | 0.05 | -0.044 | -0.349 (active) | -0.028 | 0.043 | -0.074 | 0 | -0.027 | -0.02 | 0.035 | 0.029 | 0.009 | -0.03
EEF1G isoform 2 (UniProt P26641) | -0.164 | -0.364 (active) | 0.075 | 0.008 | -0.012 | -0.005 | 0.022 | 0.005 | 0.011 | 0.016 | -0.012 | -0.041 | -0.044 | -0.008 | 0.075 | -0.051 | 0.045 | 0.02 | 0.076 | -0.047
DHX16 (UniProt O60231) | -0.032 | -0.158 | 0.032 | 0.051 | -0.05 | -0.054 | -0.025 | 0.031 | -0.033 | -0.012 | 0.024 | -0.037 | -0.045 | -0.001 | -0.042 | -0.035 | -0.027 | 0.028 | 0.019 | -0.013
FAM160B1 (UniProt Q5W0V3) | -0.007 | -0.043 | 0.07 | 0 | 0.027 | -0.057 | -0.052 | 0.009 | -0.056 | -0.254 | -0.003 | -0.071 | -0.138 | 0 | -0.011 | -0.01 | -0.036 | -0.007 | -0.015 | 0.072
DIAPH1 (UniProt O60610) | 0.012 | -0.211 | 0.09 | -0.004 | -0.061 | 0.055 | 0.053 | 0.047 | 0.168 | -0.012 | -0.104 | -0.276 | 0.132 | 0.086 | 0.044 | -0.039 | 0.219 | 0.125 | 0.215 | -0.12
DBN1 isoform 3 (UniProt Q16643) | 0.026 | -0.189 | 0.089 | -0.014 | 0.017 | 0.087 | -0.047 | -0.021 | 0.05 | -0.011 | 0.121 | 0.001 | -0.044 | -0.094 | -0.042 | -0.06 | 0.041 | -0.011 | 0.097 | -0.033
EOGT (UniProt Q5NDL2) | -0.004 | 0.013 | -0.037 | 0.05 | -0.007 | 0.001 | 0 | 0.022 | 0.021 | 0.062 | -0.012 | 0.052 | -0.02 | 0.025 | 0 | 0.031 | 0.014 | -0.158 | 0.042 | -0.032
DCAF10 (UniProt Q5QP82) | -0.003 | 0.029 | -0.038 | -0.102 | -0.049 | -0.018 | -0.043 | -0.015 | -0.026 | 0.022 | 0.09 | 0.021 | -0.011 | -0.094 | -0.018 | -0.009 | -0.083 | 0.007 | 0.052 | 0
DNAH11 (UniProt Q96DT5) | 0.234 | 0.426 | -0.029 | -0.157 | 0.063 | 0.176 | -0.111 | -0.047 | 0.298 | -0.424 | 0.301 | 0.317 | 0.517 | -0.083 | -0.043 | -0.11 | 0.162 | 0.061 | 0.152 | 0.049
FAM117A (UniProt Q9C073) | 0.001 | 0.129 | 0.071 | 0.091 | 0.006 | -0.025 | 0.028 | 0.015 | -0.008 | -0.182 | -0.019 | 0.009 | -0.077 | 0.058 | -0.268 (active) | -0.141 | -0.079 | 0.083 | -0.023 | 0.009
EBNA1BP2 (UniProt Q99848) | 0.167 | 0.351 | 0.021 | -0.343 | -0.059 | 0.132 | -0.106 | -0.25 | 0.379 | 0.197 | -0.081 | -0.138 | 0.165 | 0.34 | -0.047 | 0.512 | 0.23 | 0.142 | 0.13 | 0.086
CYFIP1 (UniProt Q7L576) | -0.011 | -0.233 (active) | 0.046 | 0.02 | -0.008 | 0.011 | 0.024 | 0.045 | 0.001 | -0.034 | -0.023 | -0.026 | -0.038 | 0.006 | -0.001 | -0.049 | 0.025 | 0 | -0.005 | -0.013
EHD2 (UniProt Q9NZN4) | -0.073 | -0.243 (active) | 0.027 | 0.023 | -0.029 | -0.085 | 0.007 | 0.039 | -0.045 | -0.002 | 0.016 | 0.017 | -0.017 | 0.048 | -0.031 | -0.12 | -0.019 | -0.053 | 0.046 | -0.061
DCAF6 isoform 3 (UniProt Q58WW2) | 0.077 | 0.05 | -0.064 | 0.025 | 0.013 | -0.03 | -0.035 | 0.006 | 0.006 | 0.004 | 0.093 | 0.001 | 0.001 | -0.05 | -0.027 | -0.012 | -0.028 | -0.051 | 0 | 0.034
DHRS1 (UniProt Q96LJ7) | 0.164 | 0.302 | 0.039 | -0.062 | 0.034 | -0.098 | -0.048 | -0.022 | -0.051 | 0.065 | -0.074 | 0.153 | -0.018 | 0.022 | 0.375 | -0.007 | 0.031 | 0.392 | -0.116 | -0.116
